Tests used:
Test in all cases: PBM binding z-score (relative to random genomic background probes); higher = stronger binding; sequences stand for … in GC…GCGATTGACAGCGTAGAATGAAGG
[1] = test system: PPARg:RXRa DBDmut IVT, anti-RXR (DBD mutation: RXRa K156A/R161A, NR concentration 270 nM, RXRa partner concentration 90 nM)
In short: (§1)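 Scanned fluorescence from custom Agilent 4×180K protein-binding microarrays was regression-normalized. Binding z-scores use random background probes as reference. Ligand-free nuclear receptor dimers were incubated on the arrays for 1 h and detected with antibodies against each partner (one per run).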

[2] = test system: PPARg:RXRa IVT, anti-PPARg (NR concentration 270 nM, RXRa partner concentration 90 nM)
In short: as §1

[3] = test system: PPARg DBDmut:RXRa IVT, anti-PPARg (DBD mutation: PPARg1 K132A/R137A, NR concentration 270 nM, RXRa partner concentration 90 nM)
In short: as §1

[4] = test system: PPARg DBDmut IVT, anti-PPARg (DBD mutation: PPARg1 K132A/R137A, NR concentration 270 nM)
In short: as §1

[5] = test system: PPARg homodimer (NR concentration 180 nM)
In short: as §1

[6] = test system: PXR:RXRa (NR concentration 270 nM, RXRa partner concentration 90 nM)
In short: as §1

[7] = test system: PXR homodimer (NR concentration 270 nM)
In short: as §1

[8] = test system: RARa:RXR (NR concentration 270 nM, RXRa partner concentration 90 nM)
In short: as §1

[9] = test system: RARa homodimer (NR concentration 270 nM)
In short: as §1

[10] = test system: RARb:RXRa (NR concentration 270 nM, RXRa partner concentration 90 nM)
In short: as §1

[11] = test system: RARb homodimer (NR concentration 270 nM)
In short: as §1

[12] = test system: RARg:RXRa (NR concentration 270 nM, RXRa partner concentration 90 nM)
In short: as §1

[13] = test system: RARg homodimer (NR concentration 270 nM)
In short: as §1

[14] = test system: RXRa DBDmut IVT, anti-RXR (DBD mutation: RXRa K156A/R161A, NR concentration 90 nM)
In short: as §1

[15] = test system: RXRa homodimer (NR concentration 180 nM)
In short: as §1

[16] = test system: THRa:RXRa (NR concentration 90 nM, RXRa partner concentration 90 nM)
In short: as §1

[17] = test system: THRa homodimer (NR concentration 90 nM)
In short: as §1

[18] = test system: VDR homodimer (NR concentration 270 nM)
In short: as §1

Row | Sequence | PBM binding z-score [1] | PBM binding z-score [2] | PBM binding z-score [3] | PBM binding z-score [4] | PBM binding z-score [5] | PBM binding z-score [6] | PBM binding z-score [7] | PBM binding z-score [8] | PBM binding z-score [9] | PBM binding z-score [10] | PBM binding z-score [11] | PBM binding z-score [12] | PBM binding z-score [13] | PBM binding z-score [14] | PBM binding z-score [15] | PBM binding z-score [16] | PBM binding z-score [17] | PBM binding z-score [18]
1 | TCATATAGGTAAACAGGTGAAAGTGCGTAAGTTA | 4.84 | 4.9 | 1.29 | 1.03 | 1.33 | 1.04 | 0.631 | 1.27 | 1.75 | 0.94 | 1.09 | 0.642 | 0.552 | 1.66 | 1.17 | 0.829 | 0.583 | 0.623
2 | CCTTACGGGTCACGCGGTTATAGCACGACGAGCG | 4.11 | 4.96 | 0.683 | 0.817 | 1.05 | 3.53 | -0.0866 | 4.59 | 0.82 | 4.33 | 3.87 | 5.86 | 5.88 | 1.3 | 6.68 | 3.17 | 0.416 | 1.19
3 | CCTTCCGGGTCACTGACAGGTTATAGCATTTGGA | 3.69 | 5.08 | 0.702 | -0.286 | 2.37 | 3.71 | 0.125 | 4.23 | 0.725 | 3.78 | 3.23 | 5.65 | 4.44 | 1.53 | 4.67 | 3.67 | 2.25 | 1.3
4 | TCATATAAGTAAACAGGTGAAAGTCCGTAAGTTA | 3.11 | 1.31 | 0.554 | 1.07 | 1.13 | 1.09 | 0.507 | 1.19 | 1.75 | 0.383 | 0.596 | 0.357 | 0.421 | 2.12 | 0.907 | 0.674 | 0.549 | 0.857
5 | ATCTGTAGGTAACCAAGTTCAGTGAATGCCGAAC | 2.89 | 2.55 | -0.123 | 0.924 | 0.414 | 2.03 | 1.73 | 0.813 | 0.332 | 1.08 | 1.32 | 0.689 | 0.722 | 0.655 | 0.689 | 1.26 | 0.246 | 2.56
6 | CCTTACGTGTCAAGGTTATAGCACGGGTGGTACG | 0.564 | 0.962 | -0.292 | 0.0662 | 0.942 | 0.998 | 0.776 | 1.16 | 1.18 | 1.57 | 1.28 | 1.34 | 1.35 | -0.145 | 1.11 | 1.57 | 0.906 | 0.926
7 | GCTAGCTGGCCATTTGGGTCACTCAATGACGGGC | 0.293 | 1.17 | -0.756 | -0.983 | -0.342 | -0.0667 | -0.751 | 0.365 | -1.31 | 0.859 | 1.49 | 0.332 | 0.89 | -0.667 | 0.339 | 1.22 | 0.32 | -0.66
8 | TCTCGGAGGGCACGAAGGTCAGAGCTTTCCAGAG | 1.9 | 2.51 | -0.633 | -1.03 | 1.08 | 3.25 | 2.26 | 2.88 | -0.387 | 3.92 | 3.94 | 4.11 | 3.97 | 0.77 | 2.79 | 2.63 | -0.228 | 1.81
9 | TCATATAAGTAAAAGGTGAAAGTCGGTGTGGTAA | 3.39 | 2.38 | 0.923 | 0.618 | 1.82 | 1.24 | 0.368 | 2.22 | 1.48 | 1.83 | 1.85 | 1.3 | 0.831 | 1.85 | 2.11 | 1.46 | 0.55 | 0.109
10 | CCTAGCAGGCCAAGCTGGGTCACTCAAGGCTTGA | 1.17 | 0.818 | -0.82 | -1.65 | 0.234 | 0.605 | -0.579 | 1.29 | -0.984 | 1.7 | 2.2 | 1.64 | 1.65 | -0.265 | 1.17 | 3.28 | -0.143 | -0.334
11 | GCTGCTAGGTCTACTGATGGTCAGCTAAAGCTCG | 0.214 | -0.311 | -1.02 | -1.38 | -1.15 | -0.901 | -1.2 | -0.701 | -0.754 | -0.132 | -0.175 | -0.238 | -0.555 | 0.147 | -0.738 | -0.635 | -0.572 | -0.893
12 | GGTGCTAGGTCAGGTTGGTCAGCTAACGGGTACG | 2.64 | 3.08 | -0.502 | -0.0479 | 1.8 | 0.63 | 0.481 | 1.2 | 1.12 | 3.56 | 3.2 | 2.9 | 4.21 | 0.112 | 1.38 | 1.94 | 1.19 | 0.971
13 | TCATATAGGTAATACAGGTGTAAGTCGGCATCTA | 3.63 | 2.43 | 1.94 | 1.17 | 1 | 0.767 | 0.343 | 0.844 | 1.25 | 0.255 | -0.213 | 0.547 | 0.355 | 1.67 | 1.03 | 0.384 | 0.316 | 0.283
14 | CGAACTAGGTCATTGACACGACAGTGAATAGTAA | 7.93 | 8.44 | 3.78 | 3.06 | 2.25 | 1.33 | 0.767 | 2.2 | 0.177 | 3.52 | 2.5 | 3.57 | 4.22 | 2.37 | 2.52 | 2.53 | 0.751 | 1.15
